4 compounds from ChEMBL document CHEMBL1961873, “Compounds: GSK PKIS; Assays: Nanosyn kinase panel” (2012) can be followed below.

Structures are written as SMILES.

For assay [1], the target named is 5'-AMP-activated protein kinase catalytic subunit alpha-2 (Homo sapiens) (UniProt P54646). Conditions: at 1 µM.
Assay [2] concerns the target T1, NUAK family SNF1-like kinase 1 (Homo sapiens) (UniProt O60285).
T1 sequence (whole entry): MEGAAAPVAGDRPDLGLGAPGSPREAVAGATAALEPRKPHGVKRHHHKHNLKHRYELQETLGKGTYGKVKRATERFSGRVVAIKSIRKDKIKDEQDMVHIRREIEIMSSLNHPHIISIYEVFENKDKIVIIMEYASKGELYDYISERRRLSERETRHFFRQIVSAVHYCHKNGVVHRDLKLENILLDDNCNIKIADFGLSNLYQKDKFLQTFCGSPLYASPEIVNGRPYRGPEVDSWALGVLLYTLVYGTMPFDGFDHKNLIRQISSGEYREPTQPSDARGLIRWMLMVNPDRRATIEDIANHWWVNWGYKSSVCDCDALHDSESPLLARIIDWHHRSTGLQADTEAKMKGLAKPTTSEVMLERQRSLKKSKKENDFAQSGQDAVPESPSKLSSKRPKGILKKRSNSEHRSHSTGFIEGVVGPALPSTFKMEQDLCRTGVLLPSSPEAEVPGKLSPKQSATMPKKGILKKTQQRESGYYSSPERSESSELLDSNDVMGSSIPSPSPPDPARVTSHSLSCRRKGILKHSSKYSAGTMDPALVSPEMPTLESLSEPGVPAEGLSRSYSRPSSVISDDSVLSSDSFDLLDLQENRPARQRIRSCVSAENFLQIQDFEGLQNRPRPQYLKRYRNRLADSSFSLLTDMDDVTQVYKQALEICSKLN
Conditions: at 0.1 µM.

For assay [3], the target named is T1, NUAK family SNF1-like kinase 1 (Homo sapiens). Conditions: at 1 µM.
Assay [4] concerns the target T2, Serine/threonine-protein kinase BRSK1 (Homo sapiens) (UniProt Q8TDC3).
T2 sequence (whole entry): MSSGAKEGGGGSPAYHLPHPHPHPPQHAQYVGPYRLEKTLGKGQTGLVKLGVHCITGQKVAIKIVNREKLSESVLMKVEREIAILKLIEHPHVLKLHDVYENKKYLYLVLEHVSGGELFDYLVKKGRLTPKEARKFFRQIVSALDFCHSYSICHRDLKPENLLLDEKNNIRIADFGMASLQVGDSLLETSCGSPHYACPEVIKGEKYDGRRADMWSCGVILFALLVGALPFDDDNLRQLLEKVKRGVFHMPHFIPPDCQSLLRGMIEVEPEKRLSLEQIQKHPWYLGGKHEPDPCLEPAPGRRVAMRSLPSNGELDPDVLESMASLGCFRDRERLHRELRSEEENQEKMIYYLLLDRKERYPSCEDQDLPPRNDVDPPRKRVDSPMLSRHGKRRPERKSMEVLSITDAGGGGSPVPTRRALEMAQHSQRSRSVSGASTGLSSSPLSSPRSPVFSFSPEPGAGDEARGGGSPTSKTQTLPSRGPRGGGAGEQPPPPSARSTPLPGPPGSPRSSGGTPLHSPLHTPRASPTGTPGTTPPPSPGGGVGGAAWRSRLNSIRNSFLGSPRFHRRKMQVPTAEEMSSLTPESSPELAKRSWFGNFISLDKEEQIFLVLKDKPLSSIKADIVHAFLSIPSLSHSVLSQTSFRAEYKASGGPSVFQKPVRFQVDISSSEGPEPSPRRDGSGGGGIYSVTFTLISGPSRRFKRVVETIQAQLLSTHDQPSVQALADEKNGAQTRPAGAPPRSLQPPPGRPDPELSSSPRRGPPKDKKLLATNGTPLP
The conditions noted are these: at 0.1 µM.

Assay [5] concerns the target T2, Serine/threonine-protein kinase BRSK1 (Homo sapiens). Conditions: at 1 µM.
In assay [6] the target is T3, Serine/threonine-protein kinase BRSK2 (Homo sapiens) (UniProt Q8IWQ3).
T3 sequence (whole entry): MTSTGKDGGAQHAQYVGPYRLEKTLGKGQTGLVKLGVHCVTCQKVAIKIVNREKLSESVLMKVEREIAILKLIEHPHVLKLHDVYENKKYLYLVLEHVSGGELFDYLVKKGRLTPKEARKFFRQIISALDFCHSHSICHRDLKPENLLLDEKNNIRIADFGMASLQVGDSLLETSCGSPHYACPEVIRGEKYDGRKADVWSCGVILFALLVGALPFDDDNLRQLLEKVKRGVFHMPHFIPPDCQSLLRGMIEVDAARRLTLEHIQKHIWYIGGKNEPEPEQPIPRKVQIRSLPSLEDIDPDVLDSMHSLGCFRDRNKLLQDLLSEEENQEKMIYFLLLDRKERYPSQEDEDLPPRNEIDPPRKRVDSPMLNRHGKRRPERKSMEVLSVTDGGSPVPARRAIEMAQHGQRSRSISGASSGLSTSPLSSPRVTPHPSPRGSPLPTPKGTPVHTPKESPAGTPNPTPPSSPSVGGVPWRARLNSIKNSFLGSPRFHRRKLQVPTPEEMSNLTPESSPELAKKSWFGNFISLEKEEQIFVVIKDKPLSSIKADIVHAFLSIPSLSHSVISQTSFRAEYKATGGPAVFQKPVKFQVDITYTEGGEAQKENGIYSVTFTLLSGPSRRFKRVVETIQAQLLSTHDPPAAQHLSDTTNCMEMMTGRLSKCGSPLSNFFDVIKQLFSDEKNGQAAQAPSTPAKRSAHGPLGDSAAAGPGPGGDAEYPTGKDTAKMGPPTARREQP
Conditions: at 0.1 µM.

The target in assay [7] is T3, Serine/threonine-protein kinase BRSK2 (Homo sapiens). The conditions noted are these: at 1 µM.
The target of assay [8] is Calcium/calmodulin-dependent protein kinase type 1D (Homo sapiens) (UniProt Q8IU85). The conditions noted are these: at 0.1 µM.
Calcium/calmodulin-dependent protein kinase type 1D (Homo sapiens), sequence (Q8IU85 whole entry, looked up): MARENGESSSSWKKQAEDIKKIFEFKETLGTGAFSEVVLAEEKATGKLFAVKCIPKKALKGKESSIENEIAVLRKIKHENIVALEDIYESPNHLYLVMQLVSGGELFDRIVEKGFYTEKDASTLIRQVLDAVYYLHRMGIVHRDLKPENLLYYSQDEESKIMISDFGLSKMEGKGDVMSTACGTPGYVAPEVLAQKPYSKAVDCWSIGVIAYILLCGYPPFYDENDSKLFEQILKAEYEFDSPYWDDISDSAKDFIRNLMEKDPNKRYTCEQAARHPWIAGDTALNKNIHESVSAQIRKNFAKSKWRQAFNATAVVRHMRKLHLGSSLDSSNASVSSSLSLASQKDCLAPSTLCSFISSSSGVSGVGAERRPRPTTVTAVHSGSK
Assay [9] shares this target. Conditions: at 1 µM.
Assay [10] has as its target Calcium/calmodulin-dependent protein kinase type II subunit alpha (Homo sapiens) (UniProt Q9UQM7). Conditions: at 0.1 µM.
For assay [11] the target is unchanged. Conditions: at 1 µM.
In assay [12] the target is Calcium/calmodulin-dependent protein kinase type II subunit delta (Homo sapiens) (UniProt Q13557). The conditions noted are these: at 0.1 µM.
Calcium/calmodulin-dependent protein kinase type II subunit delta (Homo sapiens), sequence (Q13557 whole entry): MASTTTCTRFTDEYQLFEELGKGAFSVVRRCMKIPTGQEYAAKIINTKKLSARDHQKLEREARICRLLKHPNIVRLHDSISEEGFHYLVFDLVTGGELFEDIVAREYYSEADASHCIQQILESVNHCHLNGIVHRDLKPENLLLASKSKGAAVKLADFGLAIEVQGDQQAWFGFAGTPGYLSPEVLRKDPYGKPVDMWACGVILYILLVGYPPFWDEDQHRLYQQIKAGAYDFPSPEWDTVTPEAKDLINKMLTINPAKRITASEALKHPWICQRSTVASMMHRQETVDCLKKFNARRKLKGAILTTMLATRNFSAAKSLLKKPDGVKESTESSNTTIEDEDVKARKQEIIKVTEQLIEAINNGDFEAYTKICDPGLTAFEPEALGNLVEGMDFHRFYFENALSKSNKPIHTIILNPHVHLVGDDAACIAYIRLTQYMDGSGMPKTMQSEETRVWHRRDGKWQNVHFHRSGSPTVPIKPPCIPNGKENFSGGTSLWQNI
Assay [13] shares this target. The conditions noted are these: at 1 µM.
Assay [14] addresses T4, Calcium/calmodulin-dependent protein kinase type IV (Homo sapiens) (UniProt Q16566).
T4 sequence (whole entry): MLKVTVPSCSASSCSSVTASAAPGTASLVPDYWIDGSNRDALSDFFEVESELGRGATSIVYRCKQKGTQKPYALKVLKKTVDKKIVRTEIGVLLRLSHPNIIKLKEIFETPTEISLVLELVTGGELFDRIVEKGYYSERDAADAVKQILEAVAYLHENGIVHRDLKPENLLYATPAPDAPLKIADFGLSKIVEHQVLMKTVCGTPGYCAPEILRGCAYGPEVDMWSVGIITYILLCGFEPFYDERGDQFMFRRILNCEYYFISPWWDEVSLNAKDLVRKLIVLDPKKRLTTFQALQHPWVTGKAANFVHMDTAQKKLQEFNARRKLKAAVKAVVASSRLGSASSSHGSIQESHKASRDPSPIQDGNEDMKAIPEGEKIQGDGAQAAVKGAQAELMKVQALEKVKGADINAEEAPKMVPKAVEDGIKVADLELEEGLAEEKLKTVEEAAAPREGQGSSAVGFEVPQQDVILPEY
The conditions noted are these: at 0.1 µM.

In assay [15] the target is T4, Calcium/calmodulin-dependent protein kinase type IV (Homo sapiens). The conditions noted are these: at 1 µM.
The target of assay [16] is T5, Serine/threonine-protein kinase Chk1 (Homo sapiens) (UniProt O14757).
T5 sequence (whole entry): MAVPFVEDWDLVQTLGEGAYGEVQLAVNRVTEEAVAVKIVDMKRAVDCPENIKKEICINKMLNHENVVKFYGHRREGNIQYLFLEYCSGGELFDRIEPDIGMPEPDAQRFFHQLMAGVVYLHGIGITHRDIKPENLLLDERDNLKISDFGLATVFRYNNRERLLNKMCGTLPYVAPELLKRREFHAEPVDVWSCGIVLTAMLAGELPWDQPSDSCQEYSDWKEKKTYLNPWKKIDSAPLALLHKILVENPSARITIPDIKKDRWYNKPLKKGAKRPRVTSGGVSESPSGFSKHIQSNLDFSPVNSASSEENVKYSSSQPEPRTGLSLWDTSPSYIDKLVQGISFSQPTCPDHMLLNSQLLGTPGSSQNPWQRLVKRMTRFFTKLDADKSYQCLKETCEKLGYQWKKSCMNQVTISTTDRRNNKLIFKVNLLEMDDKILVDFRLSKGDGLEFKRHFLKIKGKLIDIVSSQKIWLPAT
Conditions: at 0.1 µM.

Assay [17] concerns the target T5, Serine/threonine-protein kinase Chk1 (Homo sapiens). Conditions: at 1 µM.
In assay [18] the target is Serine/threonine-protein kinase Chk2 (Homo sapiens) (UniProt O96017). Conditions: at 0.1 µM.
Serine/threonine-protein kinase Chk2 (Homo sapiens), sequence (O96017 whole entry): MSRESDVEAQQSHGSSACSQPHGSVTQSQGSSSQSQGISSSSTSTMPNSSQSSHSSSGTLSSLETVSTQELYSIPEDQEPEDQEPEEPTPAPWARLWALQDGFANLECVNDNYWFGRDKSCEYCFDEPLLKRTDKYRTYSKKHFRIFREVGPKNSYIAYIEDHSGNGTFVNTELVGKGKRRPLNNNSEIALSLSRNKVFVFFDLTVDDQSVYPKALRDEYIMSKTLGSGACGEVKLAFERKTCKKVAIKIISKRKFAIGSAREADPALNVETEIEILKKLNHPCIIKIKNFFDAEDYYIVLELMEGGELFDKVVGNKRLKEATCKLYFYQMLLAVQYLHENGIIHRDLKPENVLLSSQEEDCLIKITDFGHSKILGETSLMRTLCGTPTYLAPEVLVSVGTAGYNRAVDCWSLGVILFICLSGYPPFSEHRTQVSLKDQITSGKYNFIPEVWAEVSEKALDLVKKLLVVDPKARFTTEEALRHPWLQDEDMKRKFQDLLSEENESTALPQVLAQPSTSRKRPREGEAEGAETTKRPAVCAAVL
Assay [19] shares this target. The conditions noted are these: at 1 µM.
The target in assay [20] is Death-associated protein kinase 1 (Homo sapiens) (UniProt P53355). The conditions noted are these: at 0.1 µM.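 Further: reported figure is the mean inhibition of DAPK1.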
Death-associated protein kinase 1 (Homo sapiens), sequence (P53355 whole entry, looked up): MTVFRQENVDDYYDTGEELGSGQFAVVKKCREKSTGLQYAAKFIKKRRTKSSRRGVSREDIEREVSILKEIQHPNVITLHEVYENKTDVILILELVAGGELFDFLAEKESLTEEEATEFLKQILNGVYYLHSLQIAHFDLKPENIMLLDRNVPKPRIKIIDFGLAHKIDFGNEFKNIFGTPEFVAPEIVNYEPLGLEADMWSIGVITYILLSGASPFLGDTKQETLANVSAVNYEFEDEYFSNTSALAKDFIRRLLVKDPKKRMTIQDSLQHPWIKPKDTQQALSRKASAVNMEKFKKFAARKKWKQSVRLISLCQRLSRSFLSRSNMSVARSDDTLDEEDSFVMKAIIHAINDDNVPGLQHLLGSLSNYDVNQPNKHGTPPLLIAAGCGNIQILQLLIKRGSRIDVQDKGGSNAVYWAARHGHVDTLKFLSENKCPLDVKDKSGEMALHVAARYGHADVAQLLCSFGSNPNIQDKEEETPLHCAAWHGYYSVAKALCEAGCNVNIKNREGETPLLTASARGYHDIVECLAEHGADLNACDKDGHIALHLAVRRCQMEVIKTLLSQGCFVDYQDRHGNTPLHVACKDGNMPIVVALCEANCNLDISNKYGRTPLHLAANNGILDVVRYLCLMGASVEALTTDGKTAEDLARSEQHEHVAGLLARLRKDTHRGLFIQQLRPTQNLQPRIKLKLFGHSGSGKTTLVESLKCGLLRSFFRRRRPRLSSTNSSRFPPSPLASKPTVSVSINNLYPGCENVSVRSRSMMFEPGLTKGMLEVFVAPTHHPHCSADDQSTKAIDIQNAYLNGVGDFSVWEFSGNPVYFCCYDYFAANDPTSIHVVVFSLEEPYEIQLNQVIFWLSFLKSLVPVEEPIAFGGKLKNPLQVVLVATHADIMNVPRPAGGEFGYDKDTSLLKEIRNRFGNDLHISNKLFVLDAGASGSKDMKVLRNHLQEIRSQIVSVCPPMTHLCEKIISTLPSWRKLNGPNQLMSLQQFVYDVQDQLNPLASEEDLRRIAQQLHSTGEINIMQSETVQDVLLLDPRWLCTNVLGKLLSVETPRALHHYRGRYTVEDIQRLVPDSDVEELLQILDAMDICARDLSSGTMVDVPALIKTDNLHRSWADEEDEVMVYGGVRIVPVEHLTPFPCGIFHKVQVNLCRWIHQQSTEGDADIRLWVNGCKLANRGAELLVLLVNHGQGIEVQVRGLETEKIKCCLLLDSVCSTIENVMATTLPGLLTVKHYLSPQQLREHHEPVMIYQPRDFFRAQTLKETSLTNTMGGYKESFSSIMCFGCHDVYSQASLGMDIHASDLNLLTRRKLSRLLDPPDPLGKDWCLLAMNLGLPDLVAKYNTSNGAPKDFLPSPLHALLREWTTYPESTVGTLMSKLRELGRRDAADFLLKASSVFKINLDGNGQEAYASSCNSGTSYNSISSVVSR

5'-AMP-activated protein kinase catalytic subunit alpha-2 (Homo sapiens), sequence (P54646 whole entry, looked up): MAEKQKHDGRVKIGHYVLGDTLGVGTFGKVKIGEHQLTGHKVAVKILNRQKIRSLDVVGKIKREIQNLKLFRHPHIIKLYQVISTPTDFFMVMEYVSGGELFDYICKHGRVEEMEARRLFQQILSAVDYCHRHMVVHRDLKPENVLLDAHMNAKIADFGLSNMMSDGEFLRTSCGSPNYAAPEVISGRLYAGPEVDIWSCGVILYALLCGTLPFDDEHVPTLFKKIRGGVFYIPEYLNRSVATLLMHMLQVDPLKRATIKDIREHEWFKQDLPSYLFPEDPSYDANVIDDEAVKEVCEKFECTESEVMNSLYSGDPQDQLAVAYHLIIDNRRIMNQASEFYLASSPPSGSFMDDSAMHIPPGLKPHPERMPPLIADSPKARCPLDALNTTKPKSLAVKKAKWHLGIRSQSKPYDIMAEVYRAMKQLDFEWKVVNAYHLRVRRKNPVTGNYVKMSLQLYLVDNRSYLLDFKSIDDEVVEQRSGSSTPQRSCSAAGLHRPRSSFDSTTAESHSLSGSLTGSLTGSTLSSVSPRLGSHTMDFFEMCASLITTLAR
Calcium/calmodulin-dependent protein kinase type II subunit alpha (Homo sapiens), sequence (Q9UQM7 whole entry): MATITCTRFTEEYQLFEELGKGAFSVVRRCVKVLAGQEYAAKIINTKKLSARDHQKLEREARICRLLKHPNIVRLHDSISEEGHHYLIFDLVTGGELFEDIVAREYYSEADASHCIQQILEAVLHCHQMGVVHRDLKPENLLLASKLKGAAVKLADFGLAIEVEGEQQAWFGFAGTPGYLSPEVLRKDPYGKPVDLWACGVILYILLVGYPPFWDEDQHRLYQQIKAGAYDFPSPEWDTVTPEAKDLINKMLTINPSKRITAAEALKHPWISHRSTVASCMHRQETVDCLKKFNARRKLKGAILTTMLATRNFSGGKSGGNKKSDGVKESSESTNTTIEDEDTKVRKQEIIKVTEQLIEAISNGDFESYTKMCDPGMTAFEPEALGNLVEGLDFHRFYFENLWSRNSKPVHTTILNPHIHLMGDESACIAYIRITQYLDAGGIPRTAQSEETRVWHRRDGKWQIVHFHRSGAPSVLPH

Broadly, the inhibition is the change of the read-out against control, counted positive when it falls. Regarding `Fc1ccc(-c2ncn(C3CCNCC3)c2-c2ccnc(Oc3ccc(F)c(F)c3)n2)cc1`, the inhibition was determined as 4.77% in assay [1]; 2.44% in [2]; 6.58% in assay [3]; 1.29% in assay [4]; 3.93% in assay [5]; 3.75% in assay [6]. Further, the inhibition in assay [7] was 5.29%; in assay [8], -1.15%; in assay [9], -1.08%; in assay [10] it was 2.48%; in assay [11] it was 0.43%; in [12] it was 1.91%. Also, the inhibition was 4.38% in assay [13]; -2.42% in assay [14]; -1.76% in assay [15]; -3.21% in assay [16]; 5.61% in assay [17]; 2.5% in assay [18]. The inhibition in assay [19] is 2.87%; in [20] it was 3.38%.

Regarding `COc1ccc(C2=C(N3CCc4ccccc43)C(=O)NC2=O)cc1`, the inhibition was determined as 5.49% in [1]; 3.26% in assay [2]; 9.32% in assay [3]; 1.07% in [4]; 3.32% in assay [5]; 2.56% in assay [6]. Besides, the inhibition in [7] worked out at 3.2%; in assay [8], 0.57%; in assay [9], 1.29%; in assay [10] it was 5.74%; in [11], 4.72%; in assay [12] it was 4.35%. The inhibition in assay [13] stood at 7.01%; in [14], 0.45%; in [15] it was 0.33%; in assay [16], 3.53%; in [17] it was 3.47%; in assay [18] it was 3.04%. Besides, the inhibition came to 3.92% in assay [19] and 3.58% in assay [20].

With `NS(=O)(=O)c1ccc(N/N=C2\C(=O)Nc3ccc(-c4cnco4)cc32)cc1`, the inhibition in [1] worked out at 11.8%; in assay [2], 5.26%; in assay [3], 35.2%; in [4] it was 2.76%; in assay [5], 14.5%; in assay [6] it was 3.56%. The inhibition in assay [7] is 23.8%; in [8], -0.53%; in assay [9], 2.62%; in [10] it was 0.21%; in [11], 4.17%; in assay [12], 2.48%. Besides, the inhibition in assay [13] was 16.3%; in assay [14], -0.57%; in assay [15] it was -0.99%; in assay [16], -0.45%; in [17] it was 6.95%; in assay [18] it was 0.92%. In addition, the inhibition is 5.7% in assay [19] and -1.79% in assay [20].

`COc1ccc2cc(-c3c(-c4ccncc4)nc(-c4ccc(S(C)(=O)=O)cc4C)n3C)ccc2c1`: the inhibition is 3.5% in [1]; -2.12% in [2]; 4.31% in [3]; 1.72% in assay [4]; 1.23% in [5]; 1.12% in assay [6]. The inhibition in assay [7] turned out to be 3.04%; in assay [8] it was 1.08%; in [9] it was 1.85%; in assay [10], 2.82%; in assay [11], 3.89%; in assay [12], 3.49%. Besides, the inhibition in assay [13] was 3.21%; in assay [14], 0.37%; in assay [15] it was 0.96%; in assay [16], -2.73%; in [17] it was -3.07%; in assay [18], -2.23%. Besides, the inhibition in assay [19] is -0.36%; in [20] it was -2.52%.
